This note sets out measurements from PubChem BioAssay (NCI).

Common to all, as to experiment: NCI-60 one-dose screen, 48 h (100 = growth as untreated, 0 = no growth, -100 = all killed)
Holding throughout (conditions): 10 µM unless noted

Assay [1] deals with NCI-H23 lung.
Assay [2] concerns NCI-H226 lung.
Assay [3] concerns NCI-H322M lung.
For assay [4], the system named is HOP-62 NSCLC.
The test system of assay [5] is NCI-H460 lung.
In assay [6] the test system is HOP-92 NSCLC.
The test system of assay [7] is NCI-H522 lung.
For assay [8], the system named is A549/ATCC NSCLC.
In assay [9] the test system is 786-0 renal.
For assay [10], the system named is COLO 205 colon.
For assay [11], the system named is DU-145 prostate.
The subject of assay [12] is K-562 leukemia.
Assay [13] deals with MALME-3M melanoma.
In assay [14] the test system is MDA-MB-231 breast.
The test system of assay [15] is RXF 393 renal.
Assay [16] relates to SF-268 CNS.
In assay [17] the test system is SF-295 CNS.
Assay [18] has as its system SF-539 CNS.
Assay [19] relates to UACC-257 melanoma.
The subject of assay [20] is M14 melanoma.

SMILES strings stand for the structures. About 83,000 compounds went through this panel and 20% of them were active in at least one assay; those are over-represented in the sample as a whole.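 For each line, cells grew in 96-well plates with the test compound present at a single concentration for 48 hours.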 Values without a mark were called inactive. Activity calls are given as the source filed them. The calls were made as follows: active = growth percent below 10; inactive = the rest.

For the molecule `Cc1ccc(C2C3CC4CCCCC4N3[C@@]3(C(=O)Nc4cc(Cl)ccc43)C2C(=O)c2nc3ccccc3[nH]2)cc1` (some centres not stated), the growth in assay [1] was 57.8%; in assay [2], 62.7%; in [3], 63.3%; in [4], 66.5%; in assay [5], 15.9%; in assay [6] it was 44.1%. Also, the growth in [7] is 54%; in assay [8] it was 31.1%; in assay [9] it was 35.2%; in assay [10], 30.6%; in assay [11], 64.3%; in assay [12], 26.2%. The growth was 33.9% in assay [13]; 30.6% in [14]; 15.5% in assay [15]; 38.3% in assay [16]; 27.9% in [17]; 50.3% in assay [18]. Moreover, the growth was 35.1% in assay [19] and 27.9% in assay [20].
On to `CSc1nc(O)c(-c2ccccc2)c(=O)[nH]1`, for which the growth in [1] was 103%; in [2] it was 99.1%; in [3], 101%; in [4], 105%; in [5], 104%; in assay [6], 101%. Further, the growth in assay [7] was 94.2%; in assay [8], 100%; in [9], 101%; in assay [10], 103%; in assay [11], 107%; in assay [12], 98%. The growth in [13] was 101%; in assay [14] it was 98.5%; in assay [15], 116%; in assay [16] it was 103%; in [17], 101%; in assay [18], 100%. For the same molecule, the growth in assay [19] and in assay [20] was 101% in each case.
As for `COc1ccc(C(O)c2cc3c(N)c(C(=O)Nc4cccc(Br)c4C)sc3nc2C)cc1` (configuration not stated), the growth in assay [1] was 32.1%; in assay [2], 56.9%; in assay [3], 46.1%; in assay [4], 36.5%; in [5], -2.32% (active); in [6] it was 61.5%. The growth is -32.7% (active) in assay [7]; 20.5% in [8]; 37.6% in assay [9]; -7.14% (active) in [10]; 9.81% (active) in [11]; 5.92% (active) in assay [12]. For the same molecule, the growth in [13] is 47.3%; in [14] it was 5.97% (active); in [16] it was 30.1%; in assay [17] it was 18.5%; in assay [18], -3.14% (active); in assay [19], 47.8%. For the same molecule, the growth in assay [20] is 18.9%.
For the molecule `C=C1C(=O)O[C@H]2[C@H]1CC/C(CNC(=O)/C=C/c1ccccc1F)=C\CC[C@@]1(C)O[C@@H]21`, the growth is 64.8% in assay [1]; 71.9% in assay [2]; 73.9% in [3]; 74.5% in [4]; 56.2% in [5]; -28.2% (active) in assay [6]. Further, the growth is -73.5% (active) in [7]; 52.9% in [8]; -58.4% (active) in [9]; -45% (active) in assay [10]; 4.9% (active) in assay [11]; 2.05% (active) in assay [12]. In addition, the growth in assay [13] is -43.9% (active); in assay [14], 16.9%; in assay [15], -90.5% (active); in assay [16], 47.4%; in [17], 75.1%; in [18], -50.4% (active). Also, the growth in assay [19] is -6.45% (active); in assay [20], -32.5% (active).
For the molecule `Clc1ccc(N2N=C(c3cccc(Nc4ccncc4)c3)CC2c2ccc(Br)cc2)cc1` (configuration not stated), the growth in [1] is 57.1%; in assay [2] it was 92.2%; in assay [3], 66.2%; in assay [4] it was -39.3% (active); in assay [5] it was -82.6% (active); in assay [6], 60.3%. For the same molecule, the growth was -13.2% (active) in assay [7]; 16.7% in [8]; 105% in assay [9]; -48.7% (active) in assay [10]; 24.8% in assay [11]; 1.38% (active) in [12]. Besides, the growth in [13] is -40.5% (active); in [14] it was 31.8%; in assay [16], 72.2%; in [17] it was -69% (active); in assay [18], 83.8%; in [19], 77.8%. In assay [20], the growth is 107%.
Consider `NNC(=O)/C(=C\c1ccc([N+](=O)[O-])cc1)CC(=O)c1ccc(Cl)c(Cl)c1`, for which the growth in [1] is 91.6%; in assay [2] it was 69.2%; in [3], 84.3%; in assay [4], 83.3%; in assay [5] it was 90.5%; in [6], 103%. The growth in assay [7] was 77.2%; in assay [8] it was 78.9%; in assay [9], 92.9%; in [10], 100%; in [11] it was 88.7%; in assay [12], 88.8%. The growth in assay [13] is 94.3%; in [14] it was 89%; in assay [15], 97.8%; in [16], 65.1%; in assay [17] it was 93.6%; in assay [18], 98.1%. The growth in assay [19] was 91.1%; in assay [20], 85.6%.
As to `Cc1nn(-c2ccccc2)c(N2CCOCC2)c1/C=N/N=c1\sc2ccccc2n1C`, the growth in assay [1] was 79%; in assay [2], 73.8%; in assay [3], 92.6%; in assay [4], 99.4%; in assay [5], 39.6%; in [6] it was 53%. Further, the growth in assay [7] was 81.5%; in assay [8] it was 87.7%; in [9], 96.7%; in assay [10] it was 82.7%; in [11], 100%; in assay [12], 41.7%. For the same molecule, the growth was 99.4% in [13]; 52.3% in assay [14]; 88.6% in [15]; 85% in assay [16]; 89.3% in assay [17]; 84.7% in [18]. Also, the growth in assay [19] was 87.8%; in [20], 87.5%.
`c1cnc2nc3c(cc2c1)oc1ccccc13`: the growth in assay [1] was 95.9%; in [2], 93.2%; in [3], 99.9%; in assay [4], 108%; in assay [5] it was 95.2%; in assay [6] it was 90.3%. Further, the growth was 89.1% in assay [7]; 87.3% in assay [8]; 89.4% in assay [9]; 109% in [10]; 103% in assay [11]; 92.4% in assay [12]. In addition, the growth was 109% in assay [13]; 86.3% in assay [14]; 97.1% in [16]; 96.7% in assay [17]; 93.2% in assay [18]; 116% in assay [19]. Moreover, the growth in [20] is 105%.
